# In PubChem BioAssay (NCI):
# Compounds without any hit were thinned out: in the full panel of roughly 83,000, 20% have a hit.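 The endpoint reported here, percent growth, reads 100 for growth as untreated, 0 for no net growth and -100 for all cells dead.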 Values without a mark were called inactive. Activity calls are given as the source filed them. How the source made its calls: active means growth percent below 10; inactive means the rest.
# Columns and labels:
# Experiment in all cases: NCI-60 one-dose screen, 48 h (100 = growth as untreated, 0 = no growth, -100 = all killed)
# Details in all cases: 10 µM unless noted
# [1] = system: SK-MEL-2 melanoma
# [2] = system: EKVX NSCLC
# [3] = system: SN12C renal
# [4] = system: UO-31 renal
# [5] = system: TK-10 renal
# [6] = system: ACHN renal
# [7] = system: CAKI-1 renal
# [8] = system: A498 renal
# [9] = system: CCRF-CEM leukemia
# [10] = system: MOLT-4 leukemia
Compound,growth [1],growth [2],growth [3],growth [4],growth [5],growth [6],growth [7],growth [8],growth [9],growth [10]
O=C(CSc1nc2ccccc2c(=O)n1-c1ccccc1)Nc1ccc(S(=O)(=O)Nc2nccs2)cc1,89.9%,91.3%,63.8%,97.2%,112%,71.9%,59.1%,107%,34.8%,50.2%
CNC(=O)c1cc(-c2ccc(NC(=S)Nc3cccc(C(F)(F)F)c3)cc2)nc2cccnc12,103%,98.1%,97.3%,81.8%,102%,94.8%,91.3%,88.8%,88%,117%
CCCCc1nc2c(N)nc3ccccc3c2n1Cc1cccc(CN)c1,79.4%,77%,68.9%,70.5%,89.9%,65%,14.2%,16.3%,23.9%,33.9%
O=C(/C=C/c1csc(Br)n1)NO,37.6%,37.5%,68.7%,15.5%,-9.31% (active),8.2% (active),15.9%,-5.59% (active),21.2%,9.51% (active)
COc1ccc(NC(=O)CCCCCCNC(=O)C(O)(O)C(F)(F)F)cc1,12.7%,61.7%,59.9%,37.7%,6.59% (active),20.2%,26%,41.8%,26.2%,21%
NCCNC(=O)c1cccc(COc2ccccc2NC(=O)c2cc(Br)c(Br)[nH]2)c1,101%,89.9%,92.6%,90%,89%,101%,90.1%,81.1%,17.9%,68.7%
Brc1ccc(-c2cc(-c3ccc4c(c3)OC=CO4)n[nH]2)s1,97.3%,74.6%,99.1%,87.7%,149%,97.7%,62.9%,90.7%,79.4%,72.6%
O=S(=O)(NCCCNc1nccc(-c2[nH]c(-c3ccccc3)nc2-c2ccc(F)c(O)c2)n1)c1cccc(F)c1,39.2%,99.8%,99.1%,139%,134%,93.2%,95.5%,93.5%,37%,44.3%
CC(=O)N(O)CCCCCNC(=O)CCC(=O)N(O)CCCCCNC(=O)CCC(=O)N(O)CCCCCN(CCCCCCCCCC[P+](c1ccccc1)(c1ccccc1)c1ccccc1)CCCCCCCCCC[P+](c1ccccc1)(c1ccccc1)c1ccccc1,-46.7% (active),5.96% (active),1.45% (active),52.3%,26.5%,29.7%,29.3%,-3.27% (active),5.87% (active),8.41% (active)
CN(C)c1cccc2c(S(=O)(=O)Nc3cccc(-c4csc(NC(=O)CCCCCN5CCN(CCO)CC5)n4)c3)cccc12,99.7%,85%,80.1%,86.4%,120%,96.9%,86.1%,101%,72.8%,47.5%
Brc1cccc(-c2cc(-c3ccc4c(c3)OC=CO4)[nH]n2)c1,58.7%,56.7%,59.3%,50.4%,108%,43.7%,29.9%,42.6%,22%,29.2%
CC(C)NC(=O)c1cc(-c2ccc(NC(=O)Nc3ccc(F)cc3)cc2)nc2cccnc12,120%,102%,103%,92.8%,110%,103%,95%,107%,112%,133%
CC1(C)CC[C@]2(C(=O)O)CC[C@]3(C)C(=CC[C@@H]4[C@@]5(C)CC[C@H](NOCCCN)C(C)(C)[C@@H]5CC[C@]43C)[C@@H]2C1,93.3%,83.9%,83.5%,71.4%,122%,97.8%,93.7%,110%,66.4%,75.3%
N#Cc1c(-c2ccc(Br)cc2)cc(-c2c[nH]c3ccccc23)nc1N,39.6%,51.6%,66.3%,43.6%,96.8%,57.4%,30.9%,63.7%,34.1%,41.4%
Nn1c(=O)n(-c2cccc(C(F)(F)F)c2)c(=O)c2cc(-c3ccc(F)cc3F)ccc21,-21.5% (active),3.55% (active),1.86% (active),5.45% (active),7.05% (active),0.86% (active),-12.5% (active),-20.6% (active),13.3%,4.48% (active)
CCOC(=O)c1c(N)c(C#N)cn1Cc1ccc(Cl)cc1Cl,94.2%,81.8%,81.2%,59.9%,69.8%,87.4%,62.4%,73.5%,84.6%,65.1%
NC(=S)n1c(=O)n(-c2cccc(C(F)(F)F)c2)c(=O)c2cc(-c3ccc(F)cc3F)ccc21,-29.1% (active),5.19% (active),-3.03% (active),6.1% (active),7.56% (active),-0.456% (active),-13.5% (active),-18.8% (active),18%,0.58% (active)
C#C[C@]1(O)CC[C@H]2[C@@H]3CC=C4c5sc(Nc6ccc(C)cn6)nc5CC[C@]4(C)[C@H]3CC[C@@]21C,-25.1% (active),-21.7% (active),45.9%,-63.7% (active),18.6%,17.4%,-74.1% (active),-26.5% (active),10.6%,-42.3% (active)
Clc1ccc2[nH]cc(-c3nn4cc(-c5ccncc5)nc4s3)c2c1,79%,56.5%,33.9%,39.6%,125%,30.3%,54.5%,90.8%,75.2%,81.8%
Brc1cc(-c2cc(-c3ccc4c(c3)OC=CO4)[nH]n2)cs1,106%,72.8%,98.8%,71.2%,192%,93.7%,63.8%,87.1%,89.9%,78.7%
O=C(O)CC1CCN(c2ccc3nnc(Cl)n3n2)CC1,106%,99.1%,98.4%,81.5%,102%,98.6%,95.8%,90.2%,111%,109%
COc1ccc2sc(NC(=O)CCCCCCNC(=O)C(O)(O)C(F)(F)F)nc2c1,-17.5% (active),23.3%,10.5%,-13.7% (active),-12.4% (active),-26.8% (active),-16.3% (active),-35.2% (active),24.6%,13%

Compound,growth [1],growth [2],growth [3],growth [4],growth [5],growth [6],growth [7],growth [8],growth [9],growth [10]
CCCCCCOC(=O)c1cc(-c2ccc(F)cc2)nc2ccccc12,101%,96.8%,95%,86.6%,118%,100%,90.3%,76.4%,95.8%,97.2%
CN(C)S(=O)(=O)c1ccc(-c2nc(C(Cl)Cl)nc3cc(-c4ccccc4)nn23)cc1,112%,80%,81.1%,88.8%,101%,43.4%,73.1%,106%,77.3%,63.4%
O=S(=O)(Oc1ccc(-c2cn3ccoc3n2)cc1)C1CCCCC1,99.4%,100%,103%,97.4%,105%,105%,92.3%,90%,87.2%,93.5%
CC(Nc1c(C#N)cnc2ccc(-c3cncc(O)c3)cc12)c1ccccc1 (stereo not given),-43.6% (active),-13.6% (active),-5.67% (active),-9.46% (active),-13.2% (active),3.13% (active),7.08% (active),45%,10.6%,2.65% (active)
O=S(=O)(Oc1ccc(-c2cn3ccsc3n2)cc1)c1cccc(C(F)(F)F)c1,101%,94.3%,104%,93.1%,98.7%,98.4%,89.9%,86.8%,100%,97.6%
COC(=O)c1ccc(NC2=C(Cl)C(=O)c3nc(C)ccc3C2=O)cc1,88.3%,76.6%,77%,61.7%,152%,35.1%,80.2%,77.9%,16.1%,19.8%
N#C/C(=C\c1ccc(-c2ccc(Cl)c(Cl)c2)o1)C(=O)Nc1ncc(Cc2ccc(Cl)cc2)s1,87.9%,32.2%,12%,24.9%,68.5%,59.1%,57.4%,40.9%,31.9%,58.6%
c1ccc(-c2cn3c(-c4c[nH]c5ccccc45)csc3n2)cc1,77.4%,72%,53.6%,73%,148%,91.8%,77.9%,79.3%,53%,66.9%
O=C(NNc1nc2cc(F)cc(F)c2n2cccc12)c1cccnn1,20.8%,9.18% (active),18.5%,15.4%,42.4%,10.3%,12.4%,4.83% (active),6.41% (active),7.32% (active)
COC(=O)CNC(=O)c1cccc(-c2cc(=O)c3c(OC)c(OC)c(OC)cc3o2)c1,105%,102%,104%,86.1%,109%,98.9%,102%,90.8%,91.3%,99.5%
O=C(CCCCCCN1CC(=O)N2[C@@H](C3CC3)c3[nH]c4ccccc4c3C[C@H]2C1=O)NO,76.5%,85.7%,79%,70.1%,79.2%,67.6%,69.3%,98.8%,19.9%,16%
Cc1ccc2c(n1)C(=O)C(Cl)=C(Nc1cccc(C(=O)OC(C)(C)C)c1)C2=O,115%,86.3%,94.1%,78.4%,120%,77%,77.7%,66.6%,10.6%,6.09% (active)
CCn1c2ccc(/C=N/N(C)S(=O)(=O)CCN(C)C)cc2c2cc(/C=N/N(C)S(=O)(=O)CCN(C)C)ccc21,107%,94.7%,33.3%,47.5%,142%,70.2%,48.1%,85.3%,19.4%,15.1%
Cc1csc(/N=C(N)/N=C(\N)c2cccc(Br)c2)n1,101%,88.9%,90.7%,86.4%,149%,97.7%,85.7%,81.5%,98.6%,96.5%
N#Cc1c(-c2cccs2)cc(-c2cnccn2)nc1SCC(=O)N/N=C/c1ccccc1,103%,56.2%,45.5%,75.8%,-14.7% (active),56.9%,48.2%,87.8%,62.6%,71.8%
COc1ccc(/C=N/NC(=O)CSc2nc(-c3cnccn3)cc(-c3cccs3)c2C#N)cc1OC,102%,85.9%,91.1%,89%,123%,83%,88.1%,38.2%,93.9%,90.8%
CCc1cc(OC(=O)N2CCN(CCC(C)(COC(C)(C)C)COC(C)(C)C)CC2)ccc1Nc1cc(-c2ccc(-n3cccn3)cc2)[nH]n1,102%,66.1%,62.1%,81.3%,103%,81%,64.9%,81.2%,56.7%,52.9%
O=C(/C=C/c1cccc(C(F)(F)F)c1)Nc1cccc(C(F)(F)F)c1,76.8%,50.1%,83.1%,47.7%,53.5%,70.1%,34.1%,54.3%,31.7%,35.8%
CN1CCN(c2ccc(Nc3nc(NCCNS(=O)(=O)c4ccc(Cl)cc4)c4sccc4n3)cc2)CC1,110%,91.6%,97.7%,80%,128%,98.2%,72.8%,94.2%,75.7%,73.6%
CN1CCN(c2ccc(C(=O)/C=C/c3cc(F)cc(C(F)(F)F)c3)cc2)CC1,117%,88.9%,75.7%,53.3%,144%,67.9%,51.5%,96.9%,14.1%,46.8%
CN1CCN(Cc2ccc(NC(=O)c3cncc(C#Cc4cnc5ccc(O[C@@H]6CCOC6)nn45)c3)cc2C(F)(F)F)CC1,-78.3% (active),-85.8% (active),-77.4% (active),-91.8% (active),-83.5% (active),-100% (active),-96.8% (active),-94.7% (active),-15.8% (active),-26% (active)
